# CtBP-E1A inh = inhibitors of CtBP/E1A interaction; AID 651724; actives 0.49% (n = 340,000); AlphaScreen GST-E1A/His-CtBP binding, 1536-well; stronger effect = lower value; activity change, % (concentration not given with the values); in the data active = activity change below about -65%; inconclusive = mostly about -30% to -63%; also: % is scaled to controls: 0 for no effect and ±100 for the full control effect
#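 Homogeneous bead-based format: GST-tagged E1A captured on glutathione donor beads, His-tagged CtBP on nickel acceptor beads; compounds precede bead addition by 2 h at 37 °C.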
# HP1b binding inh = blocks HP1-beta chromodomain binding to methylated histone tails; P83916; AlphaScreen HP1-beta / biotin-H3K9me3 peptide binding; Potency, µM (doses to about 114 µM), for the others: at the top dose activity change, negative = inhibition, usual class: inhibitors; actives 0.56% (n = 390,000); AID 540317; also: potency is read from the fitted curve at half-maximal effect; nearly all actives have a fitted effect of over 70% in size
#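 AlphaScreen: HP1-beta (50 nM) preformed 30 min with biotin-H3(1-18)K9me3 peptide (50 nM) in PBS pH 7.4, 0.01% Tween-20. Compound added for 30 min at RT, then streptavidin donor/nickel chelate acceptor beads (10 ug/mL) for 30 min.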
# G9a inh = blocks human histone lysine methyltransferase G9a; Potency, µM (top dose mostly 102 µM), without a hit: at the highest dose activity, negative = inhibition, usual class: inhibitors; Q96KQ7; actives 8.8% (n = 350,000); AID 504332; G9a H3K9 monomethylation, AlphaScreen, 2 h; also: potency is read from the fitted curve at half-maximal effect; % is scaled to controls: 0 for no effect and ±100 for the full control effect; nearly all actives have a fitted effect of over 75% in size
#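 Quantitative HTS format: methyltransferase activity on a biotin-tagged H3K9 peptide is measured by AlphaScreen, using a rabbit anti-monomethyl-H3K9 antibody with streptavidin donor and anti-IgG acceptor beads. Final levels are 20 nM enzyme, 500 nM peptide, 20 uM SAM; 2 h RT.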
# BAZ2B block = BAZ2B (human) inhibition. Q9UIF8. AlphaScreen BAZ2B-H3K14Ac peptide displacement. Potency, µM (highest dose often 114 µM), for inactives: at the top dose activity change, negative = inhibition, usual class: inhibitors. actives 4.4% (n = 360,000); also: potency is read from the fitted curve at half-maximal effect; % is scaled to controls: 0 for no effect and ±100 for the full control effect; nearly all actives have a fitted effect of over 60% in size
#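 Multi-concentration screen (max 110 uM) measuring displacement of acetylated histone H3 peptide from BAZ2B by AlphaScreen, using 50 nM protein, 50 nM peptide and 10 ug/mL streptavidin donor plus Ni-chelate acceptor beads.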
# JMJD2A Tudor = blocks the human JMJD2A Tudor domain. O75164. AlphaScreen JMJD2A-Tudor / H3K4me3 peptide binding. Potency, µM (highest dose often 114 µM), for the others: at the top dose activity change, negative = inhibition, usual class: inhibitors. actives 4.4% (n = 390,000). AID 504339; also: potency is read from the fitted curve at half-maximal effect; % is scaled to controls: 0 for no effect and ±100 for the full control effect; nearly all actives have a fitted effect of over 50% in size
# Six1-Eya2 inh = Six1/Eya2 interaction inhibition; activity change, % (no concentration beside the values); actives 0.56% (n = 360,000); AlphaScreen GST-Six1/His-Eya2 binding, biochemical; stronger effect = lower value; Q15475+O00167; in the data active = activity change below about -65%; inconclusive = mostly about -30% to -63%; also: % is scaled to controls: 0 for no effect and ±100 for the full control effect
# Target sequence (O00167 whole entry, looked up): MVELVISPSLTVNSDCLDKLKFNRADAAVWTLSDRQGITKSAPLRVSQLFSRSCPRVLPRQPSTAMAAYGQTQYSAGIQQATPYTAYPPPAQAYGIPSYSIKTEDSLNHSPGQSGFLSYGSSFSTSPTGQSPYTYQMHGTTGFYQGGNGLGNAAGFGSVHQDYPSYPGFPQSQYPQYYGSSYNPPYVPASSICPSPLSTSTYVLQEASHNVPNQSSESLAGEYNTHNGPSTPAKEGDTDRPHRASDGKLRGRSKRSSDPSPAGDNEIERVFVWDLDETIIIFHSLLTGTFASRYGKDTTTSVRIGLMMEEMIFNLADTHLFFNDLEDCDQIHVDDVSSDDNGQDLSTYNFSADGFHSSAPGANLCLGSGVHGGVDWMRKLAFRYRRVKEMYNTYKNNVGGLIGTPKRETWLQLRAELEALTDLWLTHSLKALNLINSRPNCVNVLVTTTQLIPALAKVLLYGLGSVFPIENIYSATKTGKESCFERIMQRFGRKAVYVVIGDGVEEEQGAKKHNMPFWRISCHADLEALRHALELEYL
# Target sequence (Q15475 whole entry, looked up): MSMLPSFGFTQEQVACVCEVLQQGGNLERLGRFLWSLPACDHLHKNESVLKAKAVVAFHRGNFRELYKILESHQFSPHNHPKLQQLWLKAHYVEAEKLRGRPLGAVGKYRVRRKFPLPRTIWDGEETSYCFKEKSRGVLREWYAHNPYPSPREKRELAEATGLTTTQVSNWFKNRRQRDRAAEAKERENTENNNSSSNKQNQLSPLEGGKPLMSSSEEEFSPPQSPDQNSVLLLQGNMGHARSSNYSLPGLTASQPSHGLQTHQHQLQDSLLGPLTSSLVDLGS
#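 GST-Six1 + His-Eya2 (5X stock: 250/500 nM); Tris pH 8.0, 300 mM NaCl, 0.05% BSA, 0.02% Tween 20; GSH donor/Ni acceptor beads; 1 h 37 °C dark; AlphaScreen readout.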
# * = called active by the depositor; ? = inconclusive; nt = no result given; [ ] = dose if it differs, or a comment. Most compounds without a hit are left out; they make up all but 10% or so of the library. Unless noted, calls follow the shape of the dose curve; as a rule, active = well fitted inhibition curve with a large enough effect; inconclusive = small, poorly fitted or top-dose-only effect; inactive = no such curve, though single readings can be large or run the other way.
SMILES,CtBP-E1A inh,HP1b binding inh,G9a inh,BAZ2B block,JMJD2A Tudor,Six1-Eya2 inh
O=C1C2C3C=CC(CC3)C2C(=O)N1/N=C/c1c(O)ccc2ccccc12 (stereo not drawn),nt,19%,25µM*,-5%,-7%,10
CC(C)c1ccc(NS(=O)(=O)c2ccc(N3C(=O)CCC3=O)cc2)cc1,-1,7%,nt,-5%,-19%,7
CCCC(=O)Nc1nc2c(s1)CC(C(C)(C)C)CC2 (stereo not drawn),nt,35%,-12%[59 µM],4%,-5%,nt
S=C(N/N=C/c1ccccc1Cl)Nc1ccccc1,0,22%,111%[59 µM],-36%[57.1 µM],-7%,11
O=C(CN1CCN(S(=O)(=O)c2cc(Cl)ccc2Cl)CC1)Nc1cccc(F)c1,nt,16%[57 µM],5%[59 µM],-2%,-8%,nt
CN(CC(=O)Nc1ccc(N2CCOCC2)cc1)C(=O)CCc1ccccc1Cl,0,-14%,25µM*,?,-23%,0
COc1ccc(CCn2c(=S)[nH]c3cc(C(=O)N4CCOCC4)ccc3c2=O)cc1OC,2,16%,8.9µM*,-26%,-22%,-5
CC(=O)c1ccc(NC(=O)c2cccc(N3C(=O)c4ccccc4C3=O)c2)cc1,-5,14%,79µM*,-31%,-5%,7
CC(=O)c1c(C)[nH]c(C(=O)CSc2nnc(-c3ccco3)n2Cc2ccccc2)c1C,-13,9%,40µM*,50µM*,-14%[57.1 µM],-9
C#CCOCCOCCOCCNc1nc(N2CCN(C(=O)[C@H](CCC(=O)O)n3cc([C@@H](N)[C@H](C)CC)nn3)CC2)nc(N2CCN(C(=O)[C@H](CCC(=O)O)n3cc([C@@H](N)CCSC)nn3)CC2)n1,-3,49%,nt,nt,50µM*,-3
CN1CCC2(CC1)N=C(c1ccc(F)cc1)C(=S)N2C(=O)c1ccccc1,0,?,22µM*,9%,?,4
COc1ccc(C2C=C(c3ccccc3)Nc3nc(NS(=O)(=O)c4ccccc4)nn32)cc1 (stereo not drawn),nt,22%,-7%[59 µM],-7%,-16%,nt
O=C(CSCc1ccc(F)cc1)N1CCc2c([nH]c3ccccc23)C1c1ccccc1 (stereo not drawn),nt,0%[57 µM],-26%[59 µM],-28%,?,nt
C#CCOCCOCCOCCNc1nc(N2CCN(C(=O)[C@H]([C@@H](C)CC)n3cc([C@@H](N)CO)nn3)CC2)nc(N2CCN(C(=O)[C@H]([C@@H](C)CC)n3cc([C@@H](N)CO)nn3)CC2)n1,nt,nt,-4%[12.7 µM],22µM*,nt,nt
Cc1ccc(C(=O)Nc2nnc(-c3ccco3)o2)cc1,-12,24%,8%[59 µM],50µM*,?,-21
FC(F)(F)c1ccccc1-c1ccc2ncnc(N3CCOCC3)c2c1,nt,nt,22%[0.501 µM],nt,nt,nt
S=c1cn[nH]c2ccccc12,-2,89µM*,nt,nt,4.5µM*,-5
Cc1ccc(Cl)cc1N1CCN(C(=O)CN2C(=O)COc3ccc(S(=O)(=O)N4CCC(C)CC4)cc32)CC1,nt,23%,3%[59 µM],-13%,-17%,nt
COc1cccc(Nc2ncc3ncc(=O)n(C[C@H]4CCCO4)c3n2)c1,nt,nt,7%[0.501 µM],nt,nt,nt
C[C@@H]1CN([C@H](C)CO)C(=O)c2cc(NC(=O)c3ccncc3)ccc2O[C@@H]1CN(C)C(=O)Nc1ccccc1,-12,4%,nt,nt,50µM*,0
COC(=O)Nc1ccc(S(=O)(=O)N2CCN(c3ccc(F)cc3)CC2)cc1,-5,18%,8%[12.7 µM],11%,-22%[57.1 µM],-8
Cc1cccc(NN=C2c3ccccc3-c3ccccc32)c1,2,15%,32µM*,-14%,-24%,-8
Cc1cc(NCCO)nc(-n2nc(C)cc2C)n1,-3,43%,?,14%,-8%,-8
CCC(CO)n1c(=S)[nH]c2cc(OC)c(OC)cc2c1=O (stereo not drawn),-9,38%,18µM*,-17%,25µM*,-5
Nn1c(Cc2ccccc2F)nnc1SCCOc1ccc(Cl)cc1,-12,38%,-45%[59 µM],-3%,-5%,3
SMILES,CtBP-E1A inh,HP1b binding inh,G9a inh,BAZ2B block,JMJD2A Tudor,Six1-Eya2 inh
C#CCOCCOCCOCCNc1nc(N2CCN(C(=O)C([C@@H](C)CC)n3cc(C(N)Cc4ccc(O)cc4)nn3)CC2)nc(N2CCN(C(=O)[C@H](CCC(=O)O)n3cc(C(N)Cc4ccc(O)cc4)nn3)CC2)n1 (stereo partly drawn),-11,31%,?,56µM*,50µM*,-6
Cc1ccc(-c2nnc(Nc3ccc(O)cc3)c3ccccc23)cc1S(=O)(=O)NCc1nc2ccccc2[nH]1,nt,41%,25%[59 µM],4%,-10%,nt
CCOC(=S)N/C(=N\S(=O)(=O)c1ccccc1)c1ccccc1,6,?,10µM*,11%,-7%,4
Nc1ccc(S(=O)(=O)Nc2nccc(/C=C/c3ccc([N+](=O)[O-])cc3)n2)cc1,-29,-29%,3%,-12%,-6%,-16
COc1ccc(C(C)=O)cc1CS(=O)(=O)CC(=O)O,1,22%,45µM*,-18%,-2%,-4
Oc1c(Br)cc(Br)cc1/C=N/NC(=S)N[C@H]1CC2C=CC1C2 (stereo partly drawn),-25,0%,nt,17%,40µM*,-23
CCCN(C(=O)c1c(-c2ccccc2)noc1C)c1c(N)n(Cc2ccccc2)c(=O)[nH]c1=O,0,21%,-21%[0.0925 µM],-37%,0%,7
CCc1ccc(NC(=O)C(C)Sc2nc(-c3ccco3)c(C#N)c(=O)[nH]2)cc1 (stereo not drawn),-17,-13%,50µM*,?,?,-11
Cc1ccc(-c2cn(-c3ccc(Cl)cc3)c(S(=O)(=O)CC(=O)Nc3ccccc3)n2)cc1,nt,5%,?,-30%,?,nt
O=C(NC1CCS(=O)(=O)C1)C1CCCCN1S(=O)(=O)c1ccc(Cl)cc1 (stereo not drawn),7,18%,28µM*,3%,-16%,-1
COc1cc(OC)cc(C(=O)NC(=S)Nc2nnn(C)n2)c1,1,?,10µM*,?,?,-13
Cc1cccc(-n2c(-c3ccccc3)cn3c4c(=O)[nH]c(=O)n(C)c4nc23)c1,nt,63%,34%[59 µM],32%,-23%,nt
CSc1ccccc1NC(=O)c1cc2ncc(Br)cn2n1,0,-10%,35µM*,56µM*,?,22
CCN(CCCNC(=O)c1ccc(N2CCCC2=O)cc1)c1cccc(C)c1,-9,-12%,28µM*,-37%,-23%,-12
Cc1cc2c(s1)c1cnn(Cc3c(Cl)cccc3Br)c(=O)c1n2C,nt,nt,nt,nt,-5%,nt
CN1C2CCC1/C(=C/c1cccn1C)C(=O)/C2=C\c1cccn1C,-22,?,?,45µM*,45µM*,?
Cn1c(=O)n(Cc2ccccc2)c(=O)c2c1nc1n2CCN1c1ccccc1,nt,30%,-30%[59 µM],-15%,-14%,nt
COc1ccc(S(=O)(=O)c2nnn(-c3ccc(C)c(Cl)c3)c2C)cc1,nt,24%,-36%[59 µM],-3%,-14%,nt
COc1ccc(O)c(/C=N/NC(=O)CCC(=O)Nc2ccc(C)cc2)c1,nt,30%,27%,-18%,-16%,-1
CCCCc1nc2ccccc2n2c(-c3ccc(C)cc3)c3c(=O)n(C)c(=O)n(C)c3c12,nt,53%,20%[59 µM],15%[57.1 µM],25%,nt
O=C1CN(C(=O)c2c(F)cccc2Cl)C(c2ccc(F)cc2)c2cc(Br)ccc2N1 (stereo not drawn),nt,19%,-6%[59 µM],-19%,-18%,nt
CCOC(=O)c1[nH]c(C)c(/C(O)=C2\C(=O)C(=O)N(CCN3CCOCC3)C2c2cccs2)c1C (stereo not drawn),-4,12%,45µM*,-8%,?,2
Cc1c(C(=O)N(C)C)sc2nc(-c3ccccn3)[nH]c(=O)c12,-97*,8%,?,10µM*,50µM*,-89*
CC(=O)c1cccc(-n2c(=O)c3c4c(sc3n(Cc3ccccc3Cl)c2=O)CN(C(C)=O)CC4)c1,nt,35%,-5%[59 µM],2%,-4%,nt
